Measurements: PubChem BioAssay AID774 (SRMLSC, 2007)
About 15 (0.02%) of roughly 65,000 compounds were called active.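 The calls were made as follows: active = single-dose screening hits from any of four coupled enzyme assays that gave an IC50 when retested across doses; inconclusive = no clear call, values can overlap the other calls; inactive = the rest.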 These entries were drawn from the full list.

Test: inhibitors of PK/LDH coupling enzymes, profiling panel, artefact control, biochemical, MLSMR library (AID 774);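 also: the DPM-DC format reads NADH fluorescence rather than 340 nm absorbance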
Conditions: coupled PK/LDH NADH assays, four targets; at 10 µM; hits give high values

inhibition, inactive:
CC(C)[C@H](NC(=O)Nc1ccc(S(N)(=O)=O)cc1)C(=O)O 2%
C/C(N)=C(\C#N)C(=O)NCCc1ccccn1 5%
O=C(Cn1c(=O)sc2ccccc21)Nc1nc2c(s1)CCCC2 5%
c1ccc2c(c1)OCC(c1nn3cnnc3s1)O2 (stereo unspecified) 3%
COc1cccc(-c2cc3nc4c(c(N5CCC6(CC5)OCCO6)n3n2)CCCC4)c1 4%
C=CCc1cccc2cc(C(=O)N3CCN(C(=O)OCC)CC3)c(=O)oc12 4%
CCOC(=O)CC1C(=O)NCCN1C(=O)COc1ccc(Br)cc1C (stereo unspecified) 4%
Cc1nn(-c2ccccc2)c2[nH]c(C(F)(F)F)cc(=O)c12 3%
O=[n+]1c2c(n([O-])c3cc(Br)ccc31)CCC2 5%
CC(C)CCNc1nc(N2CCCC2)c2c(c1C#N)CCN(C)C2 7%
COc1ccc(N2C(=O)CCC(C(=O)Nc3ccccn3)C2c2ccc(OC)c(OC)c2)cc1 (stereo unspecified) 2%
Cc1ccc(S(=O)(=O)c2nc(NCCCn3ccnc3)sc2Cl)cc1 6%
COc1ccc(N(CC(=O)NC(C)(C)C)C(=O)c2ccco2)cc1 1%
CCOC(=O)c1[nH]c2ccccc2c1N=C(C)N(CC)CC 4%
COc1cccc2c(C)c(C(=O)O)[nH]c12 14%
COCCCNC(=O)c1c(F)c(F)c(F)c(F)c1F 5%
O=C(CCn1c(=O)oc2ccccc21)Nc1ccon1 5%
COc1cc(C2C(C(=O)Nc3ccc(F)cc3)=C(C)Nc3nc(CCCO)nn32)cc(OC)c1OC (stereo unspecified) 9%
OCCCN1c2ccccc2Nc2nnc(-c3ccccc3)cc21 2%
C=C1c2cc(CC)ccc2NC(=O)N1c1ccc(C)cc1 4%
CCc1nnc(NC(=O)CCC(=O)O)s1 1%
COc1cc(-c2nnc(Cn3cc(C(F)(F)F)ccc3=O)o2)cc(OC)c1OC 4%
CCOP1(=O)C=C(C(C)(C)C)OC1c1ccc(F)cc1 (stereo unspecified) 5%
CCN(CC)C(=O)CSc1nnc(-c2ccc(S(=O)(=O)NCc3ccccc3Cl)cc2)o1 6%
CCc1c(C)n([O-])c2c([n+]1=O)CCCCC2 4%
Cc1noc(NS(=O)(=O)c2ccc(N3CC(O)=C(c4ccccc4)C3=N)cc2)c1C 4%
Cn1c(NC(=O)c2ccc3c(c2)OCO3)cc(=O)n(C)c1=O 7%
COC(=O)Cc1c(C)c2ccc(OCC(=O)NCc3ccc4c(c3)OCO4)cc2oc1=O 10%
O=C(CSc1nc2ncccc2[nH]1)Nc1ccc2c(c1)OCCO2 1%
CNC(=O)CSc1nnnn1-c1ccc(C)cc1C 2%
CCC(C(=O)Nc1ncccn1)(C(F)(F)F)C(F)(F)F 1%
COc1ccc(C2/C(=C(/O)c3ccccc3)C(=O)C(=O)N2c2ncccn2)cc1OC (stereo unspecified) 1%
O=C(COC(=O)c1ccccc1C(=O)c1ccccc1)c1ccco1 4%
Cc1cc(C)n(C(=O)c2ccc(S(=O)(=O)N3CCCC3)cc2)n1 4%
CC1(C)CCCC2=C1CC1C(=O)N(c3ccccc3)C(=O)C1C2 (stereo unspecified) 6%
Cc1ccc2cccc(O)c2[n+]1[O-] 10%
CCOc1ccccc1-n1c(SCC(=O)N2CCCC2)nnc1-c1ccoc1C 4%
O=C(CN1C(=O)C2C3C=CC(C3)C2C1=O)NCC1COc2ccccc2O1 (stereo unspecified) 8%
Cn1nnnc1SCc1cc(=O)[nH]c2ccccc12 6%
Cc1cc(OCCN2CCCC2)ccc1C(C)C 14%
CC1(C)CC(=O)c2sc(N)nc2C1 3%
CCOC(=O)C1CCN(C(=O)Cn2cc(C#N)c3ccccc32)CC1 5%
COc1ccc(-c2nn(-c3ccccc3)cc2C(=O)Nc2nc(CC(C)=O)ns2)cc1 4%
CCOC(=O)CCCNC(=O)CN1C(=O)NC(CCc2ccccc2)C1=O (stereo unspecified) 5%
Cc1ccc(CCn2c3c(c4ccccc42)CN(C)CC3)cn1 2%
CC(C)C1Cc2c(sc3c2c(=O)n(-c2ccccc2)c2nncn32)CO1 (stereo unspecified) 3%
CN1c2ccccc2-c2nc3ccccc3n2C1c1ccco1 (stereo unspecified) 6%
C=CCn1c(COc2ccccc2)nnc1SCC(=O)NCC(=O)OCC 3%
Cc1cccc(OCC(O)Cn2c(=N)n(CCN3CCOCC3)c3ccccc32)c1 (stereo unspecified) 6%
C/C(=C\c1ccco1)C1Nc2cccc3cccc(c23)N1 10%
Cc1cc(NC(=O)Nc2ccccc2)n(-c2ccccc2)n1 1%
COc1ccc(Br)cc1/C=N/n1c(C)nnc1C 6%
O=C(Nc1ccccc1N1CCN(C(=O)c2ccccc2)CC1)c1ccc2c(c1)OCO2 4%
C=CCNc1nc(C)nc(OC)n1 3%
CCCCC(CC)C(=O)Nc1ccc(Cl)cn1 (stereo unspecified) 5%
CC(=O)c1c(N2CCOCC2)nc(=S)n(-c2cc(C)ccc2C)c1C 5%
CC(C)CCn1c(CN(C)Cc2ccccc2)nc2c1c(=O)n(C)c(=O)n2C 8%
COC(=O)c1ccc(C2CC(=O)Nc3cc(OC)c(OC)cc32)cc1 (stereo unspecified) 9%
CCOc1ccccc1NC(=O)C1CCC(CNc2c(N3CCOCC3)c(=O)c2=O)CC1 (stereo unspecified) 7%
O=C(CSc1ncccn1)NCCc1ccccc1 5%
COc1ccc(OC)c(NC(=O)CN2CCN(C(=O)c3ccco3)CC2)c1 3%
Cc1cccc(C)c1NC(=O)CCCSc1nnc(-c2ccco2)n1-c1ccccc1 3%
CCOC(=O)c1c(C(C#N)C#N)cc(C)nc1C 7%
Cc1cc(C)c(C(=O)CN2C(=O)CCC2=O)cc1C 5%
Oc1c(C(c2ccco2)N2CCC3(CC2)OCCO3)sc2ncnn12 (stereo unspecified) 3%
CCOC(=O)c1cc2cc(-c3c(C(=O)OCC)oc4cc(O)cc(O)c4c3=O)ccc2o1 3%
